PubChem BioAssay (NCI)
“And” between values parts separate entries of the source, which are not always exact repeats. Equal entries are not always repeated. The panel holds about 83,000 compounds, 20% with a hit somewhere; the sample as a whole holds those more often.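 Cells were grown in 96-well plates and exposed to the test compound at a single concentration for 48 hours; results are reported as percent growth, with values below 10 considered active.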 The source made the active and inactive calls.

How the values were obtained:
Experiment in all cases: NCI-60 one-dose screen, 48 h (100 = growth as untreated, 0 = no growth, -100 = all killed)
Settings in all cases: 10 µM unless noted
NCI-H23 lung = system: NCI-H23 lung
NCI-H226 lung = system: NCI-H226 lung
NCI-H322M lung = system: NCI-H322M lung
HOP-62 NSCLC = system: HOP-62 NSCLC
NCI-H460 lung = system: NCI-H460 lung
HOP-92 NSCLC = system: HOP-92 NSCLC
NCI-H522 lung = system: NCI-H522 lung
A549/ATCC NSCLC = system: A549/ATCC NSCLC
786-0 renal = system: 786-0 renal
COLO 205 colon = system: COLO 205 colon
DU-145 prostate = system: DU-145 prostate
K-562 leukemia = system: K-562 leukemia
MALME-3M melanoma = system: MALME-3M melanoma
MDA-MB-231 breast = system: MDA-MB-231 breast
RXF 393 renal = system: RXF 393 renal
SF-268 CNS = system: SF-268 CNS
SF-295 CNS = system: SF-295 CNS
SF-539 CNS = system: SF-539 CNS
UACC-257 melanoma = system: UACC-257 melanoma
M14 melanoma = system: M14 melanoma

Measured: growth

CCOC(=O)c1csc(N)n1
inactive: NCI-H23 lung 105% and 102% | NCI-H226 lung 102% and 105% | NCI-H322M lung 87.1% and 101% | HOP-62 NSCLC 103% and 96.9% | NCI-H460 lung 105% | HOP-92 NSCLC 96% and 95.7% | NCI-H522 lung 88.7% | A549/ATCC NSCLC 81.5% and 93.8% | 786-0 renal 101% and 100% | COLO 205 colon 129% and 108% | DU-145 prostate 105% and 104% | K-562 leukemia 101% and 102% | MALME-3M melanoma 112% and 108% | MDA-MB-231 breast 107% and 98.7% | RXF 393 renal 100% | SF-268 CNS 108% and 96.7% | SF-295 CNS 99.8% and 92.5% | SF-539 CNS 94.8% and 101% | UACC-257 melanoma 87.3% | M14 melanoma 118% and 98.3%

CCOC(=O)CN1CCC(C(=O)OCC)CC1
inactive: NCI-H23 lung 102% | NCI-H226 lung 107% | NCI-H322M lung 124% | HOP-62 NSCLC 98.9% | NCI-H460 lung 108% | HOP-92 NSCLC 92.3% | NCI-H522 lung 96.1% | A549/ATCC NSCLC 103% | 786-0 renal 109% | COLO 205 colon 112% | DU-145 prostate 118% | K-562 leukemia 118% | MALME-3M melanoma 111% | MDA-MB-231 breast 103% | RXF 393 renal 127% | SF-268 CNS 113% | SF-295 CNS 119% | SF-539 CNS 117% | UACC-257 melanoma 110% | M14 melanoma 105%

Nc1nc(=S)c2[nH]cnc2[nH]1
inactive: NCI-H23 lung 17.6% and 161% | NCI-H226 lung 39% and 37.4% | NCI-H322M lung 39.2% and 85.7% | HOP-62 NSCLC 16.5% and 18% | DU-145 prostate 21.3% and 21% | MALME-3M melanoma 21.6% and 35.7% | MDA-MB-231 breast 32.9% and 29.4% | SF-268 CNS 17.8% and 26.3% | SF-295 CNS 25.6% and 19% | UACC-257 melanoma 41.4% and 24.2%
17.2% (inactive) and 9.97% (active): 786-0 renal
active: NCI-H460 lung 3.77% and 6.79% | HOP-92 NSCLC -2.57% | NCI-H522 lung -4.74% and 7.57% | COLO 205 colon -27.5% and 7.45% | K-562 leukemia 9.77% and -2.79% | RXF 393 renal 5.3% and -2.73% | SF-539 CNS 7.88% | M14 melanoma 5.54%
31.7% (inactive) and 2.46% (active): A549/ATCC NSCLC

CC(=O)Oc1cc(C(C)C)c(OCCN(C)C)cc1C
-91.1% (active) and 97.5% (inactive): UACC-257 melanoma
-83.3% (active) and 99.8% (inactive): A549/ATCC NSCLC
inactive: NCI-H23 lung 99.8% and 105% | NCI-H226 lung 120% and 103% | NCI-H322M lung 102% and 105% | HOP-62 NSCLC 110% and 97.1% | NCI-H460 lung 115% and 103% | HOP-92 NSCLC 107% | NCI-H522 lung 112% and 115% | 786-0 renal 99.6% and 104% | COLO 205 colon 114% and 108% | DU-145 prostate 124% and 118% | K-562 leukemia 115% and 124% | MALME-3M melanoma 97.5% and 106% | MDA-MB-231 breast 103% and 112% | RXF 393 renal 112% and 101% | SF-268 CNS 112% and 109% | SF-295 CNS 103% and 92% | SF-539 CNS 112% and 99.6% | M14 melanoma 99.8%

COc1cc(Cl)ccc1C
active: DU-145 prostate 5.38%
inactive: NCI-H23 lung 90.3% | NCI-H226 lung 98.3% | NCI-H322M lung 85.6% | HOP-62 NSCLC 99.5% | NCI-H460 lung 34% | HOP-92 NSCLC 99.3% | NCI-H522 lung 57% | A549/ATCC NSCLC 84.5% | 786-0 renal 100% | COLO 205 colon 94.1% | K-562 leukemia 83.3% | MALME-3M melanoma 93.7% | MDA-MB-231 breast 85.9% | RXF 393 renal 91.2% | SF-268 CNS 83.9% | SF-295 CNS 79.2% | SF-539 CNS 104% | UACC-257 melanoma 85% | M14 melanoma 95.8%

COc1ccc(-n2[nH]c3c(cnc4ccccc43)c2=O)cc1
inactive: NCI-H23 lung 73.1% and 95.9% | NCI-H226 lung 103% and 95.3% | NCI-H322M lung 93.2% and 101% | HOP-62 NSCLC 100% and 94.5% | NCI-H460 lung 103% and 108% | HOP-92 NSCLC 99.8% and 102% | NCI-H522 lung 89.2% | A549/ATCC NSCLC 92.4% and 102% | 786-0 renal 77.7% and 91.3% | COLO 205 colon 137% and 119% | DU-145 prostate 95.8% and 101% | K-562 leukemia 112% and 90.7% | MALME-3M melanoma 63.7% and 105% | MDA-MB-231 breast 119% | RXF 393 renal 110% and 98.3% | SF-268 CNS 103% and 106% | SF-295 CNS 86.9% and 92.7% | SF-539 CNS 87.8% and 93.4% | UACC-257 melanoma 109% | M14 melanoma 92.3% and 104%

CC(NC(=O)CCl)c1ccccc1 (stereo not given)
inactive: NCI-H23 lung 99.9% | NCI-H226 lung 96.3% | NCI-H322M lung 106% | HOP-62 NSCLC 107% | NCI-H460 lung 99.7% | HOP-92 NSCLC 89% | NCI-H522 lung 98% | A549/ATCC NSCLC 104% | 786-0 renal 104% | COLO 205 colon 104% | DU-145 prostate 103% | K-562 leukemia 109% | MALME-3M melanoma 99.4% | MDA-MB-231 breast 111% | RXF 393 renal 98.7% | SF-268 CNS 98.3% | SF-295 CNS 102% | SF-539 CNS 104% | UACC-257 melanoma 100% | M14 melanoma 93.8%

O=S(=O)(O)c1ccc2cc(O)ccc2c1
inactive: NCI-H23 lung 98.3% | NCI-H226 lung 98% | NCI-H322M lung 99.2% | HOP-62 NSCLC 99.7% | NCI-H460 lung 102% | HOP-92 NSCLC 88.8% | NCI-H522 lung 90% | A549/ATCC NSCLC 111% | 786-0 renal 104% | COLO 205 colon 103% | DU-145 prostate 112% | K-562 leukemia 103% | MALME-3M melanoma 101% | MDA-MB-231 breast 108% | RXF 393 renal 109% | SF-268 CNS 106% | SF-295 CNS 110% | SF-539 CNS 102% | UACC-257 melanoma 105% | M14 melanoma 103%

O=C(O)C#Cc1ccc(Cl)cc1
inactive: NCI-H23 lung 109% | NCI-H226 lung 93.2% | NCI-H322M lung 111% | HOP-62 NSCLC 89.3% | NCI-H460 lung 105% | HOP-92 NSCLC 97.8% | NCI-H522 lung 87.2% | A549/ATCC NSCLC 87.2% | 786-0 renal 99.4% | COLO 205 colon 99.9% | DU-145 prostate 109% | K-562 leukemia 88.5% | MALME-3M melanoma 104% | MDA-MB-231 breast 100% | RXF 393 renal 108% | SF-268 CNS 104% | SF-295 CNS 99.7% | SF-539 CNS 102% | UACC-257 melanoma 87.3% | M14 melanoma 98.2%

Nc1ccc2ccc(NS(=O)(=O)N3CCCCC3)cc2c1
active: NCI-H460 lung 7.56% | COLO 205 colon -40.9% | K-562 leukemia 8.04% | SF-539 CNS -21.7%
inactive: NCI-H23 lung 43.8% | NCI-H226 lung 15.2% | NCI-H322M lung 50.9% | HOP-62 NSCLC 35.4% | HOP-92 NSCLC 68% | NCI-H522 lung 47.5% | A549/ATCC NSCLC 39.3% | 786-0 renal 30.7% | DU-145 prostate 12.7% | MALME-3M melanoma 45.3% | MDA-MB-231 breast 11.8% | RXF 393 renal 51.4% | SF-268 CNS 32.3% | SF-295 CNS 15.1% | UACC-257 melanoma 87.7% | M14 melanoma 11.2%

Nc1[nH][nH]c(=O)c1N=Nc1ccccc1
inactive: NCI-H23 lung 98.7% and 99% | NCI-H226 lung 106% and 91.8% | NCI-H322M lung 129% and 102% | HOP-62 NSCLC 104% and 105% | NCI-H460 lung 99.8% and 117% | HOP-92 NSCLC 101% | NCI-H522 lung 88.9% and 79.1% | A549/ATCC NSCLC 103% and 110% | 786-0 renal 113% and 109% | COLO 205 colon 107% and 112% | DU-145 prostate 109% and 111% | K-562 leukemia 137% and 92.5% | MALME-3M melanoma 128% and 115% | MDA-MB-231 breast 93.8% and 119% | RXF 393 renal 123% and 107% | SF-268 CNS 103% and 114% | SF-295 CNS 111% and 114% | SF-539 CNS 102% and 106% | UACC-257 melanoma 109% | M14 melanoma 102% and 112%
